This is a sample that favours compounds with a hit; in the whole collection about 4.1% have one here.
aSyn 5UTR inh = MLPCN primary screen, SNCA 5' untranslated region. alpha-synuclein 5'UTR reporter, inhibitor activity. inhibition, % (tested at 7.5 µM). 0.82% of 300,000 active; in the data active = inhibition above about 60%; inconclusive = no clear call, values can overlap the other calls;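 note: H4 neuroglioblastoma cells stably carrying SNCA 5'UTR luciferase fusion; 0% = DMSO wells and 100% = positive control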
Mdm2-MdmX inh = disrupts the human Mdm2-MdmX interaction; inhibition, % at 8 µM; SaOS-2 split-luciferase Mdm2/MdmX complementation, luminescence; 3% of 330,000 active; AID 485346;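 active = inhibition of at least 50% at 8 µM in the primary screen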
Target sequence (O15151 whole entry, looked up): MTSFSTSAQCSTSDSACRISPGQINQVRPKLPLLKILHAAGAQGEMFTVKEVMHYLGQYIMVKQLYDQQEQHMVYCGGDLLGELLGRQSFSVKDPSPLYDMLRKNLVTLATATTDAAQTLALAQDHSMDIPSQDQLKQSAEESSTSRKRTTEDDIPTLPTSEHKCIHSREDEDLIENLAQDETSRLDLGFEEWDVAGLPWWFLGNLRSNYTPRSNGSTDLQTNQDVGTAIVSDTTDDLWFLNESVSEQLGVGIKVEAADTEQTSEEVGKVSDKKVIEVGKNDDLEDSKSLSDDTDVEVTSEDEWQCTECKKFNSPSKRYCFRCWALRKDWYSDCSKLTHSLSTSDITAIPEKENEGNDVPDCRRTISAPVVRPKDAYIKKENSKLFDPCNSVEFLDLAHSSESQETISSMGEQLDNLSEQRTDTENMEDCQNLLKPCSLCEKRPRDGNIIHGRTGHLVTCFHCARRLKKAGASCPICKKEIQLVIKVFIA
Target sequence (Q00987 whole entry, looked up): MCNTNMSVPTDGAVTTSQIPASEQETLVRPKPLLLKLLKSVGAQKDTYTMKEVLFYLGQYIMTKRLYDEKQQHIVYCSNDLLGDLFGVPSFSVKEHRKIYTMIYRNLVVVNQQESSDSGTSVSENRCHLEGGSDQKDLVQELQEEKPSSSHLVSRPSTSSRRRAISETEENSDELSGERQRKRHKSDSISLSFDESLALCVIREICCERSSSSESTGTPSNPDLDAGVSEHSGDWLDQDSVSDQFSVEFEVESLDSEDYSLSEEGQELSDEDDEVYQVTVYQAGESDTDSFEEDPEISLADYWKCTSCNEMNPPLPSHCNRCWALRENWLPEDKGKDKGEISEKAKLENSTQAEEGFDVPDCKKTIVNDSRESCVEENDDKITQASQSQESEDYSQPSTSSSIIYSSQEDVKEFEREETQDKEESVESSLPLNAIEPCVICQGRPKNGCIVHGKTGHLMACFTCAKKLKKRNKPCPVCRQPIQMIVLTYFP
Jurkat NFkB inh = inhibitors of the PMA/ionomycin-induced NF-kB reporter in Jurkat cells; PMA/ionomycin-induced NF-kB luciferase reporter, luminescence; inhibition, % at 4 µM; 0.53% of 330,000 active; AID 435003; in the data active = inhibition above about 50%
Gli-Sufu block = blocks Gli-Sufu signaling in a luciferase reporter; Sufu-KO-LIGHT fibroblasts, Gli luciferase reporter luminescence; inhibition, % at 5 µM; 0.74% of 340,000 active;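 active = inhibition above about 55%, limit read from the data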;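 note: 0% = DMSO-treated cells and 100% = wells with medium but no cells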
KLF5 inhibitor = inhibitors of KLF5 expression; 0.23% of 290,000 active; inhibition, % at 5 µM; AID 1700; DLD-1 KLF5 promoter-luciferase reporter, luminescence;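 active = inhibition above a per-plate limit of that plate's mean compound inhibition plus 3 SD, cut at about 60% in these data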;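 note: 0% = DMSO wells and 100% = LY294002 at 200 µM; higher means less KLF5 promoter-driven luciferase light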
697 NFkB inh = inhibitors of the PMA/ionomycin-induced NF-kB reporter in 697 B cells. 697 B-cell NF-kB luciferase reporter, 16 h. inhibition, % at 4 µM. 0.33% of 330,000 active; in the data active = inhibition above about 35%
Mdm2-MdmX conf = human Mdm2/MdmX binding inhibition, confirmed; shares compounds with Mdm2-MdmX inh; 55% of 10,000 active; inhibition, % at 8 µM; luminescent assay; in the data active = inhibition above about 40%
FLuc counter = full-length luciferase inhibition in Mdm2/MdmX counter-screen. shares compounds with Mdm2-MdmX inh. SaOS-2 full-length luciferase counterscreen, luminescence. inhibition, % at 8 µM. 77% of 6,200 active. AID 504607;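 active = mean inhibition at 8 µM reaching about 37%, which flags the compound as non-specific, limit read from the data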;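 note: p53-null SaOS-2 cells with luciferase driven by a doxycycline-inducible promoter; compound on cells about two nights before reading with doxycycline added after day one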
The depositor's hits bear a star; ? = inconclusive; . = not tested or not shown.

SMILES	aSyn 5UTR inh	Mdm2-MdmX inh	Jurkat NFkB inh	Gli-Sufu block	KLF5 inhibitor	697 NFkB inh	Mdm2-MdmX conf	FLuc counter
COc1ccc(CNC(=O)CSc2nc(-c3ccccc3)cc(-c3cccs3)c2C#N)cc1	7.9	63.4*	-1.1	12.3	2.1	4.6	-3.9	.
C=CCNC(=S)Nc1sc2c(c1C(=O)OCC)CCN(C(=O)OCC)C2	8.0	5.3	7.8	-1.2	-44.1	7.5	.	.
COc1ccc(CN(CCC(c2ccc(F)cc2)C2CCOC(C)(C)C2)C(=O)c2ccco2)cc1 (centres undefined)	6.2	75.9*	5.1	23.4	-15.8	-1.0	53.0*	131.2*
CCn1c2ccc(OC)cc2c2nc3ccccc3nc21	15.3	-12.4	-14.2	-40.1	-20.0	-10.5	.	.
O=C(Nc1cc2cccc([N+](=O)[O-])c2oc1=O)c1cccs1	-39.5	2.6	-7.1	-5.1	-26.0	-23.1	.	.
Cc1ccc(S(=O)(=O)NC(C)(C)CN2CCC(Cc3ccccc3)CC2)cc1	-22.3	6.9	6.4	8.1	-3.8	-3.3	.	.
CN(CC(=O)Nc1ccc(Cl)cc1)C(=O)CCc1nc2sc3c(c2c(=O)[nH]1)CCCC3	2.9	86.0*	-13.9	7.5	.	-3.1	50.5*	95.8*
COc1ccc(/C=c2\s/c(=C(/C#N)C(=O)NCc3ccco3)n(-c3ccccc3)c2=O)cc1	5.1	68.1*	4.4	-1.9	-8.3	-10.8	-1.3	.
CC(=O)NC(CC(=O)NNC(=O)c1cc2ccccc2cc1O)c1ccccc1 (centres undefined)	9.1	22.2	10.6	-4.0	-39.9	24.2	.	.
CCN(CC)c1ccc(/C=C2\NC(=O)NC2=O)cc1	5.4	62.6*	32.0	-2.6	-20.3	-20.4	47.6*	57.9*
CCO/C(=C/c1sc2ccc(OC)cc2[n+]1CCCS(=O)(=O)[O-])CC	24.7	-5.1	-6.1	10.6	-4.0	9.8	.	.
O=C(Nc1ccc(S(=O)(=O)N2CCCC2)cc1)c1cnccn1	4.2	9.9	1.5	3.0	1.4	21.1	.	.
Nc1[nH]n2c(=O)cc(-c3ccccc3)nc2c1N=Nc1ccccc1	67.6*	57.5*	-1.4	-1.1	-9.6	5.9	46.9*	42.9*
COc1cc(/C=C(\C#N)c2nc(-c3cc4ccccc4oc3=O)cs2)ccc1O	10.9	58.1*	-1.5	36.2	9.3	7.2	13.0	.
CCC(=O)Nc1ccc(NC(=O)CSc2nc3c(c(=O)n(C)c(=O)n3C)n2CC)cc1	-38.1	8.5	-4.2	-11.1	4.7	8.0	.	.
CCCCN(CC)CCCNC(=S)Nc1ccc2nc3n(c(=O)c2c1)CCCCC3	10.3	21.8	-15.5	4.0	-27.5	8.8	.	.
O=C(COC(=O)/C=C/C(=O)OCC(=O)NC12CC3CC(CC(C3)C1)C2)NC12CC3CC(CC(C3)C1)C2	4.2	93.5*	20.3	0.5	2.6	-14.9	39.8	68.4*
COCCn1nnnc1C(C(C)C)N(Cc1cccnc1)Cc1ccccc1Cl (centres undefined)	-1.0	64.7*	-24.7	6.4	15.1	-110.2	4.4	.
CCOC(=O)c1nn(-c2ccc(Br)cc2)cc1C(=O)c1cccc2ccccc12	9.3	62.0*	-14.9	-54.8	9.3	-230.0	5.3	.
COc1cccc2cc(C(=O)C3=C(O)C(=O)N(c4cc(C)on4)C3c3cccs3)oc12 (centres undefined)	-20.6	40.5	1.2	4.8	-35.9	6.0	.	.
Cn1ncc2c(N3CCN(c4ccccc4F)CC3)ncnc21	-5.4	6.0	-21.3	-8.4	-11.4	-17.8	.	.
Cn1c(=O)oc2cc(S(=O)(=O)N3CCCC(C(=O)NC4CCCc5ccccc54)C3)ccc21 (centres undefined)	63.1*	76.2*	11.8	1.0	-25.2	9.3	69.8*	54.4*
CC(Oc1ccc(F)cc1)C(=O)Nc1ccc2ccccc2c1 (centres undefined)	35.0	53.5*	-34.6	-3.8	-37.8	-91.2	35.0	.
CN1CCN(CCCNC(=O)c2cc3c(-c4ccc(Cl)cc4)nn(C)c3s2)CC1	-24.7	68.4*	20.3	-0.4	-33.2	16.7	30.8	.
Cc1ccc(NC(=O)Nc2cccc([N+](=O)[O-])c2)cc1F	-87.3	57.3*	-80.2	-37.4	-106.6	-61.8	44.0*	45.1*
SMILES	aSyn 5UTR inh	Mdm2-MdmX inh	Jurkat NFkB inh	Gli-Sufu block	KLF5 inhibitor	697 NFkB inh	Mdm2-MdmX conf	FLuc counter
CCCC(NCC(O)COc1ccc(-c2ccccc2)cc1)c1ccccc1 (centres undefined)	82.8*	100.3*	17.9	29.5	-7.5	0.1	56.5*	60.4*
COC(=O)Cn1nc(-c2ccc(C)cc2)c2ccccc2c1=O	35.2	10.2	10.6	-4.3	-21.9	16.9	.	.
Cc1ccc(C)c(-c2cc(C(=O)Nc3sc(C)c(C)c3C(N)=O)c3ccccc3n2)c1	-27.7	50.7*	-1.1	3.5	11.5	-0.2	18.5	.
Cc1cccc(NC(=O)CSc2nnc(CNC(=O)c3cccs3)o2)c1C	-1.0	1.3	-2.6	-0.4	9.2	-9.5	.	.
Cc1ccc2nc(C)cc(C(=O)OCC(=O)Nc3cccnc3Cl)c2c1	-3.7	6.1	10.2	.	-10.7	-9.9	.	.
O=C(OCc1nnc(-c2cccs2)o1)C1=NN(c2ccccc2)C(=O)CC1	.	-19.6	-0.5	-1.0	.	-17.8	.	.
Cc1cc(C)c(OCCCCNCc2ccccc2)c(Cl)c1	10.7	51.4*	2.1	3.0	-0.8	-3.8	40.2*	67.9*
COc1ccc(C(=O)/C=C2\Sc3ccccc3N2C)cc1	-179.5	-178.7	-143.2	-109.0	-141.9	-149.9	.	.
CC(=O)NCc1ccc(C(=O)O)cc1	-0.2	10.0	-0.3	3.1	-16.9	15.4	.	.
O=C(CSc1nnc2ccccn12)c1ccc(OC(F)F)cc1OC(F)F	16.2	0.5	4.3	8.5	-15.5	2.9	.	.
O=C(Nc1ccccc1)Nc1nnc(CSCc2ccccc2Cl)s1	25.9	84.7*	-0.9	-6.9	-17.6	-3.3	47.4*	66.5*
O=C(CNS(=O)(=O)c1ccc([N+](=O)[O-])cc1)N/N=C/c1ccc(O)cc1O	0.5	34.3	11.3	6.1	-9.9	2.8	.	.
CCOc1cc(CNCCCN2CCOCC2)cc(Br)c1OCc1ccccc1Cl	96.4*	91.9*	19.5	33.7	-13.6	-5.4	33.5	52.2*
Cc1cc(NCCCN2CCOCC2)n2ncc(-c3ccc(Cl)cc3)c2n1	-58.1	65.1*	-103.8	-53.1	-39.6	-87.0	62.3*	69.2*
Cc1ccc(-c2nc3c(c(=O)[nH]c(=O)n3Cc3ccccc3)n2C)s1	28.5	62.3*	0.1	.	-9.5	5.4	5.8	.
Cc1ccc(NC(=O)CSc2nc(O)c(Cc3ccccc3)c(=O)n2-c2ccccc2)cc1	-17.1	4.9	7.1	-4.6	-36.2	-16.6	.	.
COc1ccc(CCNC(=O)c2cc3c(=O)n4ccccc4nc3n(C3CCCCC3)c2=N)cc1OC	-3.9	57.8*	-10.5	44.3	3.0	-44.5	25.6	.
COCCCN1CC(=O)N2C(c3cccc(OC)c3OC)c3[nH]c4ccccc4c3C[C@H]2C1=O (some centres undefined)	7.2	-8.1	2.8	-0.6	-33.2	12.9	.	.
O=C1N(c2ccccc2C(F)(F)F)O[C@@]1(c1ccccc1)C1CCCC1	.	76.6*	12.0	-18.6	.	11.8	50.9*	56.2*
COc1ccccc1NC(=O)/C=C\c1ccco1	-83.8	-2.9	-10.6	-2.0	-54.0	-3.9	.	.
CCOC(=O)N1C(=O)[C@](c2ccc(Cl)cc2)(C(C)C)N1C(=O)OCC	-25.3	79.9*	14.6	-4.1	-11.8	-2.2	43.7*	49.5*

High-throughput results from PubChem BioAssay.
